Hit rate of the full screen: of about 330,000 compounds, about 10,000 (3%) were called active. For the sample, actives were picked, then their nearest neighbours and some compounds at random. A number with no mark means an inactive call.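 The calls were made as follows: active = inhibition of at least 50% at 8 µM in the primary screen; inactive = the rest.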
Target: Protein Mdm4 (Homo sapiens) + E3 ubiquitin-protein ligase Mdm2 (Homo sapiens) (UniProt O15151+Q00987)
Assay: disruptors of Mdm2/MdmX RING complex – cell-based, luminescence, split luciferase, SaOS-2, uHTS, primary screen (AID 485346)
Details: SaOS-2 split-luciferase Mdm2/MdmX complementation, at 8 µM, stronger effect = higher value

Chain of Protein Mdm4 (Homo sapiens) + E3 ubiquitin-protein ligase Mdm2 (Homo sapiens) (O15151 whole entry, looked up): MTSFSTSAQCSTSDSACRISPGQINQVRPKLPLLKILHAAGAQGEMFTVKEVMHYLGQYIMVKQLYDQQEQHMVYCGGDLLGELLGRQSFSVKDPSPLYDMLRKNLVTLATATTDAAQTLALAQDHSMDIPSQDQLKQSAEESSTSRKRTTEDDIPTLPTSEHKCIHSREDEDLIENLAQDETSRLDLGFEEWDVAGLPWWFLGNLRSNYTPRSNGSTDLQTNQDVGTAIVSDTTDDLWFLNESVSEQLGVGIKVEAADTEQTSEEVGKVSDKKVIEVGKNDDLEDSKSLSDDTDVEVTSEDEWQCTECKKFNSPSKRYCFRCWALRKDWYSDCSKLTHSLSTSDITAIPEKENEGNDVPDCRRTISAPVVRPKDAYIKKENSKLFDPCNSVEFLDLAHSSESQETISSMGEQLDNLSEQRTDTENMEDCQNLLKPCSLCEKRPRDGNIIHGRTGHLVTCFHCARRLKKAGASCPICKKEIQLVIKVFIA
Chain of Protein Mdm4 (Homo sapiens) + E3 ubiquitin-protein ligase Mdm2 (Homo sapiens) (Q00987 whole entry, looked up): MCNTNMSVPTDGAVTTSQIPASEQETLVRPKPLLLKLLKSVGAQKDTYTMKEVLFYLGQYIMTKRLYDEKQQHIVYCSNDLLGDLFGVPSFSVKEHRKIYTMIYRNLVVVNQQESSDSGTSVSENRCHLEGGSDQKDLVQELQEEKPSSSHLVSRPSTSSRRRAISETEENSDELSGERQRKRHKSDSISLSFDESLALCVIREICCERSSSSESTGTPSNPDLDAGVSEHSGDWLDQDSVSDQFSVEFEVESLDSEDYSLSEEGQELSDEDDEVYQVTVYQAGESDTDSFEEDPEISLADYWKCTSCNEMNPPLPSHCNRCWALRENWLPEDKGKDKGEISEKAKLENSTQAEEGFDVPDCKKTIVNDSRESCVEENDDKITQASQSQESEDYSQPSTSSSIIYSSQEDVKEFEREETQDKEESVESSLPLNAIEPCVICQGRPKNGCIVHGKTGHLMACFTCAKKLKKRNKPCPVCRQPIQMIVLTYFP

SMILES	inhibition
COc1ccc(S(=O)(=O)N2CCN(C(=O)N(C)C)C2C)cc1 (configuration not stated)	-11.6%
CC(=O)Nc1ccc(S(=O)(=O)NCC(=O)OCc2cc(=O)oc3ccc4ccccc4c23)cc1	-8.78%
Cc1cc(NC(=O)COC(=O)/C=C/c2ccc(C)o2)no1	8.11%
O=C(Nc1nnc(-c2ccccc2F)s1)c1ccccc1F	54.1% (active)
CCOC(=O)/C(=C\c1ccc([N+](=O)[O-])cc1)C(=O)c1cc(C(C)=O)c(Nc2ccccc2)s1	99.3% (active)
Clc1ccc(Cn2ncc3c(NCc4cccnc4)ncnc32)cc1	20.9%
O/N=C(\C[n+]1ccccc1)c1ccc(Br)cc1	17%
CCN1C[C@@H]2[C@@H]3C(=O)N(Cc4ccccc4)C(=O)[C@@H]3[C@](Cc3ccccc3)(C(=O)OC)N2C1=NC1CCCCC1	44.3%
CCCCC1(C(=O)OCC)NC(c2ccc(O)cc2)C2C(=O)N(c3ccccc3)C(=O)C21 (configuration not stated)	4.63%
Cc1ccc(C(=O)NCC(=O)NCc2cc(=O)n(C)c(=O)n2C)cc1	-0.269%
CC(C)C[C@@H](CO)N1CCN(Cc2ccc(O)cc2)CCC1=O	-30.6%
COc1ccc(-c2cc(-c3ccc(N)cc3)nc(N)c2C#N)cc1OC	32.6%
COc1ccc(CNS(=O)(=O)c2ccc(-c3cnc(C4CC4)o3)cc2)cc1	15.3%
CN(C)c1ccc(C(CNC(=O)c2ccc(F)cc2)c2c[nH]c3ccccc23)cc1 (configuration not stated)	3.11%
O=C(CN1C(=O)C2C3C=CC(C3)C2C1=O)Nc1nc(-c2ccccn2)cs1 (configuration not stated)	33.1%
COc1ccc(-n2nc3c(N4CCC(C(=O)NCc5ccccc5)CC4)nnc(C)c3c2C)cc1	40.9%
CCOc1ccc(-n2cnc3c(=O)[nH]c(N)nc32)cc1	-4.14%
O=c1[nH]nc(SCCS(=O)(=O)c2ccc(F)cc2)n1-c1ccccc1C(F)(F)F	25.1%
CCNS(=O)(=O)c1ccc(NC(=O)Nc2cccc(C(F)(F)F)c2)cc1	52.6% (active)
COc1ccc(CCNC(=O)COC(=O)c2ncc(Cl)c(Cl)c2Cl)cc1OC	8.42%
COc1ccc(CC(NC(C)=O)C(=O)NC2CCN(C(=O)c3ccc(Cl)cc3)CC2)cc1 (configuration not stated)	7.62%

SMILES	inhibition
Cc1ccc(C)c(CN2CCC(CNC(=O)Nc3ccc(C)c(F)c3)CC2)c1	42.6%
CCO[C@@H]1OC(C(=O)NCc2nc3ccccc3[nH]2)=C[C@H](C2CCCCC2)[C@H]1CCCO	18.5%
O=C(CCc1ccc(S(=O)(=O)N2CCOCC2)cc1)NN=C1CCCCCCC1	21.1%
COc1ccc(COC(=O)NC(C(=O)O)c2ccccc2)cc1 (configuration not stated)	7.43%
O=C(CNC(=O)c1ccccc1)Oc1ccc([N+](=O)[O-])cc1	-9.24%
Cn1nccc1C(=O)NC1CCCc2c1cnn2-c1ccccc1F (configuration not stated)	-1.1%
Cc1ccc(-c2ccc(=O)n(Cc3ccc(F)cc3Cl)n2)cc1	-15.3%
COc1cc(N)c(Cl)cc1C(=O)OCC(=O)c1ccc2c(c1)NC(=O)CO2	18.8%
CCOc1ccc(CCNC(=O)CSc2cc(=O)n(C)c3ccc(Cl)cc23)cc1OCC	4.16%
CCCCn1c(=S)[nH]c2cc(S(=O)(=O)N3CCCCC3)ccc21	-7.07%
COC(=O)CCNc1ccc2c(c1)OCCO2	60.5% (active)
CCCCCCc1cc2cc(-c3nnc(-c4ccccc4)o3)c(=O)oc2cc1O	84.7% (active)
O=C(NCCN1CCOCC1)/C(=C/c1ccc(F)cc1)NC(=O)c1ccccc1	-6.74%
COc1cc(NC(=O)c2cncc(-c3ccc(C#N)cc3)c2)cc(C(=O)Nc2cccc(C(F)(F)F)c2)c1	59.6% (active)
O=C(COC(=O)C1CC2C=CC1C2)Nc1ccccc1 (configuration not stated)	-11.4%
O=C(Oc1ccc(Br)cc1)c1cccnc1	-5.87%
CC(OC(=O)c1ccc(-n2cnnn2)cc1)C(=O)NCc1ccccc1 (configuration not stated)	8.29%
CCn1c(CSCc2c(Cl)cccc2Cl)n[nH]c1=S	7.91%
COc1ccc(NS(=O)(=O)c2ccc(NC(=S)NC(=O)/C=C/c3ccc(C)cc3)cc2)nn1	-0.635%
COc1ccccc1NC(=O)CN(c1ccccc1OC)S(=O)(=O)c1ccccc1	-19.5%
CCc1cccc(NC(=O)COC(=O)c2cc(=O)c3ccccc3o2)c1	13.3%

SMILES	inhibition
O=C1NC2(CCCCC2)N=C1c1ccccc1	4.91%
COc1ccc(NC(=O)NC2CC3CCCC(C2)N3Cc2ccccc2)cc1 (configuration not stated)	5.4%
Oc1c(CN2CCCC2)cc(COCc2ccccc2)c2cccnc12	75.7% (active)
C=CCn1c(C23CC4CC(CC(C4)C2)C3)n[nH]c1=S	9.22%
C=CCn1c2ccccc2c2nnc(SCc3[nH]c(=O)[nH]c3C(=O)CCCCC(=O)OCC)nc21	26.8%
CN(C(=O)CCN1C(=O)/C(=C/c2ccccc2F)SC1=S)C1CCS(=O)(=O)C1 (configuration not stated)	24.9%
CN(c1ccccc1)S(=O)(=O)c1cc(C(=O)OCC(=O)N2CCN(C(=O)c3ccco3)CC2)ccc1Cl	15.6%
Cc1cc(S(=O)(=O)N2CCOCC2)ccc1OCC(=O)Nc1cccc(C(F)(F)F)c1	23.2%
CC1CCC2CCCCC2N1C(=O)c1cc([N+](=O)[O-])cc([N+](=O)[O-])c1 (configuration not stated)	5.25%
COc1cc2c(cc1OC)CN(C(C)C(=O)Nc1cccc(S(=O)(=O)N3CCOCC3)c1)CC2 (configuration not stated)	21.6%
Cc1cc(C(=O)COc2ccccc2[N+](=O)[O-])c(C)n1-c1cccc(S(=O)(=O)N2CCOCC2)c1	71.1% (active)
Cc1nc(SCC(=O)Nc2cc(C)on2)c2c(C)c(C)sc2n1	79.8% (active)
CCCCN(CCCC)CCC(O)c1cc2c(Cl)cc(Cl)cc2c2cc(C(F)(F)F)ccc12 (configuration not stated)	60.8% (active)
CCCC(O)(CCC)C(=O)NN(C(=O)CCl)c1cccc(C)c1	94% (active)
Cc1ccc(F)cc1S(=O)(=O)Nc1cccc(C(=O)N2CCCC(C(N)=O)C2)c1 (configuration not stated)	17.8%
Cc1c(CC(=O)NCCCCCC(=O)O)c(=O)oc2cc3occ(-c4ccccc4)c3cc12	7.02%
COc1ccc(C2CC(c3ccc([N+](=O)[O-])cc3)=NN2C(C)=O)cc1 (configuration not stated)	-14%
CCOc1ncccc1C(=O)Nc1ccc(S(=O)(=O)Nc2nc(C)cc(C)n2)cc1	-16.7%
CN(C)c1ccc(/C=C/C(=O)c2ccc(O)cc2)cc1[N+](=O)[O-]	11.6%
CCSc1nnc(NC(=O)c2ccc(C)cc2)s1	-64.2%

Reference: PubChem BioAssay AID485346 (Sanford-Burnham Center for Chemical Genomics, 2010)
